Reference: the supplement of paper PMC10849652
The full data set covers some 8,800 targets. This sample favours those with a hit. About 0.5% of all pairs of compound and target were hits.

Columns and labels:
Assay in all cases: log2 fold change, soluble protein after heating vs DMSO (PISA); higher = thermal stabilisation; K562 lysate, 10 uM; active = over 0.2 and 3.5 SD of the protein, either way, in both replicates (recomputed)
[1] = compound: Cc1cn(-c2cc(NC(=O)c3ccc(C)c(Nc4nccc(-c5cccnc5)n4)c3)cc(C(F)(F)F)c2)cn1 [nilotinib]
In short: (§1)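 Log-two fold change in thermal stability relative to solvent controls is reported from duplicates. For each sample, crude K562 extract from dounce-homogenised pellets in PBS pH 7.4 with 1 mM MgCl2, at 1 mg/mL protein, was treated with 10 μM compound for 30 min. Aliquots heated for 3 min across 48°C-58°C were pooled, brought to 0.5% NP-40 at 4°C and cleared at 21,000xg for 90 min. The supernatant was quantified by TMTpro 16plex LC-MS/MS with channel sums equalised.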

[2] = compound: Cc1nc(Nc2n[nH]c3c2CN(C(=O)N[C@H](CN(C)C)c2ccccc2)C3(C)C)c2sccc2n1
In short: as §1

[3] = compound: Cc1nc(Nc2ncc(C(=O)Nc3c(C)cccc3Cl)s2)cc(N2CCN(CCO)CC2)n1 [dasatinib]
In short: as §1

[4] = compound: Cc1ncc(-c2ccnc(Nc3ccc(S(C)(=O)=O)cc3)n2)n1C(C)C
In short: as §1

[5] = compound: Cn1cc(-c2ccc3c(c2)CCN3C(=O)Cc2cccc(C(F)(F)F)c2)c2c(N)ncnc21
In short: as §1

[6] = compound: Cn1cc(CNCC2CCN(c3ncc(C(=O)NO)cn3)CC2)c2ccccc21 [quisinostat]
In short: as §1

[7] = compound: Cn1cncc1[C@@](N)(c1ccc(Cl)cc1)c1ccc2c(c1)c(-c1cccc(Cl)c1)cc(=O)n2C [tipifarnib]
In short: as §1

[8] = compound: NC(=O)Nc1cc(-c2cccc(F)c2)sc1C(=O)N[C@H]1CCCNC1
In short: as §1

[9] = compound: NC(=O)c1cnc(N[C@@H]2CCCC[C@@H]2N)nc1Nc1cccc(-n2nccn2)c1
In short: as §1

[10] = compound: NC1(c2ccc(-c3nc4ccn5c(=O)[nH]nc5c4cc3-c3ccccc3)cc2)CCC1
In short: as §1

Measured: log2 fold change

CDC16 (UniProt Q13042)
inactive: [1] -0.013 | [2] 0.023 | [3] -0.012 | [4] -0.027 | [5] 0.019 | [6] 0.01 | [7] 0.017 | [8] 0.024 | [9] -0.019 | [10] -0.014

CALM2 (UniProt P0DP24)
inactive: [1] -0.009 | [2] 0.014 | [3] -0.013 | [4] 0.022 | [5] -0.001 | [6] -0.178 | [7] 0.016 | [8] -0.053 | [9] -0.014 | [10] -0.06

CEBPZOS (UniProt A8MTT3)
Chain of UniProt A8MTT3 (A8MTT3 whole entry, looked up): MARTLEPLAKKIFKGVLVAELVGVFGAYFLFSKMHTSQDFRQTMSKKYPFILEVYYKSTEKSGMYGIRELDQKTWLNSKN
inactive: [1] 0.069 | [2] -0.01 | [3] 0.053 | [4] 0.024 | [5] 0.044 | [6] 0.02 | [7] -0.017 | [8] -0.039 | [9] -0.004 | [10] -0.008

BCL2L12 (UniProt Q9HB09)
inactive: [1] -0.12 | [2] -0.007 | [3] -0.129 | [4] -0.004 | [5] 0.046 | [6] 0.022 | [7] 0.075 | [8] -0.041 | [9] 0.121 | [10] 0.013

CCNA2 (UniProt P20248)
inactive: [1] -0.014 | [2] 0.064 | [3] 0.04 | [5] -0.051 | [6] -0.086 | [7] -0.015 | [8] 0.005 | [9] 0.063 | [10] -0.021
active: [4] 0.234

CDC42EP4 (UniProt Q9H3Q1)
inactive: [1] 0.061 | [2] -0.043 | [3] 0.039 | [4] -0.026 | [5] -0.028 | [6] -0.045 | [7] 0.006 | [8] -0.02 | [9] -0.025 | [10] 0.02

CANX isoform 2 (UniProt P27824)
inactive: [1] -0.006 | [2] 0.008 | [3] 0.012 | [4] -0.02 | [5] -0.02 | [6] -0.029 | [7] -0.064 | [8] -0.011 | [9] -0.004 | [10] -0.011

CCDC186 (UniProt Q7Z3E2)
inactive: [1] -0.046 | [2] -0.056 | [3] -0.014 | [4] 0.03 | [5] 0.043 | [6] -0.03 | [7] -0.01 | [8] 0.033 | [9] -0.017 | [10] 0.001

ATP6V1B1 (UniProt P15313)
Chain of UniProt P15313 (P15313 whole entry, looked up): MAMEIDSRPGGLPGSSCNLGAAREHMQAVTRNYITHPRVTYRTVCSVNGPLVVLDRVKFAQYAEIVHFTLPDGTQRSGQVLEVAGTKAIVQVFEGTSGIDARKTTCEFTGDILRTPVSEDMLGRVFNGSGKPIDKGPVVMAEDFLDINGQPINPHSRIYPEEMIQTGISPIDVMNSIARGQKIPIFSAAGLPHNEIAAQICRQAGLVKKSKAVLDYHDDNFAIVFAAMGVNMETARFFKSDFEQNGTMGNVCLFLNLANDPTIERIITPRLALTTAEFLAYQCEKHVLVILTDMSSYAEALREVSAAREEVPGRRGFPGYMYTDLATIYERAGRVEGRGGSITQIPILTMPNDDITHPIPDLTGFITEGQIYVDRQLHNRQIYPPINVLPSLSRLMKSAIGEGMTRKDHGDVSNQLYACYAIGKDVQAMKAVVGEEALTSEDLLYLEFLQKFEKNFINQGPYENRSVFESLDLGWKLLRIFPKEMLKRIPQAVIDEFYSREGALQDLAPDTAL
inactive: [1] -0.024 | [2] 0.029 | [3] 0.034 | [4] -0.045 | [5] -0.021 | [6] -0.029 | [7] -0.036 | [8] 0.01 | [9] 0.019 | [10] 0.008

CALB2 (UniProt P22676)
Chain of UniProt P22676 (P22676 whole entry, looked up): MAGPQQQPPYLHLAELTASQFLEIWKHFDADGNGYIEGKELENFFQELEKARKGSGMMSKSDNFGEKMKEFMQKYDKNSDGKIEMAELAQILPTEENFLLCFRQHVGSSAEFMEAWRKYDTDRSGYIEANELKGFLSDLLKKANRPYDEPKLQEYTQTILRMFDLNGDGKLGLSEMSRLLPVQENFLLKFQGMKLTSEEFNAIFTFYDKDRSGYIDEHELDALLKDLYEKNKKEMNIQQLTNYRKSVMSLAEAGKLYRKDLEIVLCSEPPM
inactive: [1] 0.098 | [2] -0.085 | [3] -0.037 | [4] 0.056 | [5] 0.016 | [6] 0.091 | [7] -0.079 | [8] -0.006 | [9] -0.004 | [10] 0.046

BTAF1 (UniProt O14981)
inactive: [1] -0.005 | [2] 0.018 | [3] -0.028 | [4] 0.007 | [5] 0.008 | [6] -0.015 | [7] -0.011 | [8] 0.033 | [9] 0.016 | [10] 0.004

ATP13A1 (UniProt Q9HD20)
inactive: [1] 0.009 | [2] 0.004 | [3] 0.102 | [4] 0.003 | [5] 0.005 | [6] 0.001 | [7] -0.109 | [8] -0.044 | [9] 0.07 | [10] 0.065

CCAR2 (UniProt Q8N163)
Chain of UniProt Q8N163 (Q8N163 whole entry, looked up): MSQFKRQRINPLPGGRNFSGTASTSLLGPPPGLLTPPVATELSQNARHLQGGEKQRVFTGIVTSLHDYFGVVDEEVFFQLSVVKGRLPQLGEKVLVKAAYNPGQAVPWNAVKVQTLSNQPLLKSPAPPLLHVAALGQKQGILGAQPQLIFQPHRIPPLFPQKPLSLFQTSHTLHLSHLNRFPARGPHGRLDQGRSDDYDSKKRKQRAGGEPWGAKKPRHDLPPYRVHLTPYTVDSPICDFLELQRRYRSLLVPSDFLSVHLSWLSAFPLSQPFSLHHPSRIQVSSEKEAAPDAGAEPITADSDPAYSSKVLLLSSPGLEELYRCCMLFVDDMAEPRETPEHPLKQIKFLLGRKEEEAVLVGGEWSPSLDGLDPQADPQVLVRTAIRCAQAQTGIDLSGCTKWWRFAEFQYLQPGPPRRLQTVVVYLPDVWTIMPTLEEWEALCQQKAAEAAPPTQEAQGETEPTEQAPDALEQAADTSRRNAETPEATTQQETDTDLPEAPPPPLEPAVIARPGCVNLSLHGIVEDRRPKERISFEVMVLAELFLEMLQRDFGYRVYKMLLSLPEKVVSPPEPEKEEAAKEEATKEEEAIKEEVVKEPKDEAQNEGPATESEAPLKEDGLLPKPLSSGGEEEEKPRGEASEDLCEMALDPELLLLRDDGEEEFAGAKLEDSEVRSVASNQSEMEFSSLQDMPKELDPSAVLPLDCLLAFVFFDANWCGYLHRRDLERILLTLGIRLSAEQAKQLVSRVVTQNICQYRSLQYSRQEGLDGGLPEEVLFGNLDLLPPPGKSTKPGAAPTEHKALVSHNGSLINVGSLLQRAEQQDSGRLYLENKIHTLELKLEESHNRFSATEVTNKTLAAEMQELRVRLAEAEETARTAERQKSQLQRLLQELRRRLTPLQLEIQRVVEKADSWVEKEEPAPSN
inactive: [1] -0.001 | [2] -0.016 | [3] -0.069 | [4] -0.017 | [5] 0.018 | [6] -0.033 | [7] -0.013 | [8] 0.027 | [9] 0.014 | [10] -0.007

ATAD1 (UniProt Q8NBU5)
inactive: [1] 0.073 | [2] -0.015 | [3] 0.001 | [4] -0.153 | [5] 0.039 | [6] -0.072 | [7] -0.072 | [8] -0.001 | [9] 0.027 | [10] -0.031

CCDC22 (UniProt O60826)
inactive: [1] 0.007 | [2] -0.018 | [3] -0.055 | [4] -0.005 | [5] -0.006 | [6] -0.006 | [7] 0.012 | [8] 0.041 | [9] 0.025 | [10] -0.017

CDK5 (UniProt Q00535)
Chain of UniProt Q00535 (Q00535 whole entry, looked up): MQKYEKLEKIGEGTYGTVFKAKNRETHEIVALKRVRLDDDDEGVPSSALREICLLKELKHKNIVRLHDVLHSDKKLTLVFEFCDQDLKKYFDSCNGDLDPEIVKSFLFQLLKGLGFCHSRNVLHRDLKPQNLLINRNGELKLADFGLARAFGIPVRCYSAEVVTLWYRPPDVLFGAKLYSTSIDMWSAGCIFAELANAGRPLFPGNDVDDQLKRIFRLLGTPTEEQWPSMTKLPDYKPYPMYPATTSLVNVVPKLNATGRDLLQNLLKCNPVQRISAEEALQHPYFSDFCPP
active: [4] 0.541
inactive: [1] -0.013 | [2] 0.23 | [3] 0.022 | [5] 0.019 | [6] -0.132 | [7] 0.003 | [8] 0.044 | [9] 0.05 | [10] -0.112

CASP6 (UniProt P55212)
inactive: [1] 0.018 | [2] 0.017 | [3] 0.005 | [4] -0.026 | [5] -0.001 | [6] 0.013 | [7] -0.027 | [8] -0.034 | [9] 0.003 | [10] 0.023

CHCHD4 isoform 2 (UniProt Q8N4Q1)
inactive: [1] -0.029 | [2] 0.023 | [3] -0.035 | [4] -0.031 | [5] -0.018 | [6] -0.156 | [7] 0.018 | [8] 0.032 | [9] -0.008 | [10] -0.028

C15orf41 (UniProt Q9Y2V0)
Chain of UniProt Q9Y2V0 (Q9Y2V0 whole entry, looked up): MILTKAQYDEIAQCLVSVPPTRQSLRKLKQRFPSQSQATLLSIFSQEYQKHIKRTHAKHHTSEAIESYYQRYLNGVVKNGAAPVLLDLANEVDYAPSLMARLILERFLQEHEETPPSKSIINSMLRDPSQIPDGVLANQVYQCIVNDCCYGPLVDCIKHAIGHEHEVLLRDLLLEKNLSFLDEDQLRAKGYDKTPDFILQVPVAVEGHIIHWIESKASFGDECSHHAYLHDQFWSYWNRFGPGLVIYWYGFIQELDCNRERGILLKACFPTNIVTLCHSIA
inactive: [1] -0.041 | [2] 0 | [3] 0.09 | [4] 0.038 | [5] -0.036 | [6] -0.023 | [7] -0.014 | [8] 0.076 | [9] 0.024 | [10] 0

C9orf72 (UniProt Q96LT7)
inactive: [1] 0.017 | [2] -0.063 | [3] -0.025 | [4] 0.073 | [5] 0.001 | [6] -0.034 | [7] -0.065 | [8] -0.03 | [9] 0.015 | [10] -0.014

CHAC2 (UniProt Q8WUX2)
inactive: [1] 0.004 | [2] 0.043 | [3] -0.022 | [4] -0.024 | [5] 0.036 | [6] -0.066 | [7] 0.041 | [8] 0.019 | [9] 0.017 | [10] -0.027

BLOC1S6 (UniProt Q9UL45)
Chain of UniProt Q9UL45 (Q9UL45 whole entry, looked up): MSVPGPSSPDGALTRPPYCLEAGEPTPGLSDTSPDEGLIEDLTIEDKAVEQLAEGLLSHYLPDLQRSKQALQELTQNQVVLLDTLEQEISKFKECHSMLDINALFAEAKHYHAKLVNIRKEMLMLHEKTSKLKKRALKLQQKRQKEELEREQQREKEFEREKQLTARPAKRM
inactive: [1] -0.073 | [2] 0.036 | [3] 0.093 | [4] 0.093 | [5] -0.008 | [6] 0.042 | [7] -0.063 | [8] -0.049 | [9] -0.023 | [10] 0.096

CDK5RAP2 (UniProt Q96SN8)
Chain of UniProt Q96SN8 (Q96SN8 whole entry, looked up): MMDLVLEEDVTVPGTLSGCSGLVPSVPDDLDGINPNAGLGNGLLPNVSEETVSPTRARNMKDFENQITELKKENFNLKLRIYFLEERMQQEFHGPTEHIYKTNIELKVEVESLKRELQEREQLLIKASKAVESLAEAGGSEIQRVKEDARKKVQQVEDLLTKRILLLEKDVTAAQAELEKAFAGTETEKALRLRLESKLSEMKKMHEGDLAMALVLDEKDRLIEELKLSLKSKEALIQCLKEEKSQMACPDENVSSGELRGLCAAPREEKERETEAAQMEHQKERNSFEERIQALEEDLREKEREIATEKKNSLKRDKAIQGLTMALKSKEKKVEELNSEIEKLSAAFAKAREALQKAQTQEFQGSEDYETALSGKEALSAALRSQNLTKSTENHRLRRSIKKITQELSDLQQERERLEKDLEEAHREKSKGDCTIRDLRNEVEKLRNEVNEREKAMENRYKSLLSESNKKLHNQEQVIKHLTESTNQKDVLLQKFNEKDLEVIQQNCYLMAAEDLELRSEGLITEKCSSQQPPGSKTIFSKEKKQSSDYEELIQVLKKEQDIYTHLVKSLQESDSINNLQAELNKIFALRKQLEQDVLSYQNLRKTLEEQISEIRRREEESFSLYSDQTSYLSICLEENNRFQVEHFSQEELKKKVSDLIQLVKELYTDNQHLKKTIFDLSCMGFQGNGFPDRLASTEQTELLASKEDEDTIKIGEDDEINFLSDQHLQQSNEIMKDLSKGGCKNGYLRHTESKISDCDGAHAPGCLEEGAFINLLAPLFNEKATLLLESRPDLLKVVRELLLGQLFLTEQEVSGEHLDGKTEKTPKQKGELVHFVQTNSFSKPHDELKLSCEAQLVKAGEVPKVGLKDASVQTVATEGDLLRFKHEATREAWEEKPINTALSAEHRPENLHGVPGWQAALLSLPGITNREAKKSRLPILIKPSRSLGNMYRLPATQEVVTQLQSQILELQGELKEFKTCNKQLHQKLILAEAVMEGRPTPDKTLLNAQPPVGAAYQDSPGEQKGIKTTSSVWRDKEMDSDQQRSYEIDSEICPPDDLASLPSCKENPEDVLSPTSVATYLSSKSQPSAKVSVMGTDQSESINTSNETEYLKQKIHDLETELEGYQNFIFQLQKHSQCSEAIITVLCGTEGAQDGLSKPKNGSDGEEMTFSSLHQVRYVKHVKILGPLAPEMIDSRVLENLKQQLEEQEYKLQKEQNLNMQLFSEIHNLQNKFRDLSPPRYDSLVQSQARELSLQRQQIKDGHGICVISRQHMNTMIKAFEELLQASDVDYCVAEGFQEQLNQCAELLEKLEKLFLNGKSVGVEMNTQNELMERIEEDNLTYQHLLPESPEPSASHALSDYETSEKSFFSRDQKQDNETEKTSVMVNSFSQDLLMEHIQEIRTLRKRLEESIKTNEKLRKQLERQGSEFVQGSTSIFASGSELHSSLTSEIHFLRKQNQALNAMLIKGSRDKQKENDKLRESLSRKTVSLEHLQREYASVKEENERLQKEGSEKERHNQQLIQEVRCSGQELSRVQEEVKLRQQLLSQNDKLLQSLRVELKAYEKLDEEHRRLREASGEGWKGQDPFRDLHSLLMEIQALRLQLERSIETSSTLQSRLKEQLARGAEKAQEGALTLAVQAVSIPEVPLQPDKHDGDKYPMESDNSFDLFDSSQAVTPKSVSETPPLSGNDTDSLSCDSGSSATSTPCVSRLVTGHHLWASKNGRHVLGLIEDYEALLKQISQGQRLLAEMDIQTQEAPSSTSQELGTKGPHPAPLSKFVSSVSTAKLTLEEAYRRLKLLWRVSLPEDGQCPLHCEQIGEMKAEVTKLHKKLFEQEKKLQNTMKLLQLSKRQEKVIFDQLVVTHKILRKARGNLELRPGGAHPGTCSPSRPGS
inactive: [1] 0.024 | [2] -0.009 | [3] -0.002 | [4] 0.056 | [5] -0.015 | [6] -0.081 | [7] -0.011 | [8] -0.006 | [9] -0.104 | [10] -0.001

CDK16 isoform 2 (UniProt Q00536)
inactive: [1] 0.043 | [2] 0.412 | [3] 0.033 | [5] -0.033 | [6] -0.044 | [7] -0.01 | [8] -0.016 | [9] 0.081 | [10] -0.124
active: [4] 0.433

CDK13 (UniProt Q14004)
inactive: [1] -0.081 | [2] 0 | [3] 0.004 | [4] -0.051 | [5] 0.005 | [6] 0.068 | [7] 0.032 | [8] -0.039 | [9] 0.033 | [10] 0.131

CAMK2G isoform 8 (UniProt Q13555)
Chain of UniProt Q13555 (Q13555 whole entry, looked up): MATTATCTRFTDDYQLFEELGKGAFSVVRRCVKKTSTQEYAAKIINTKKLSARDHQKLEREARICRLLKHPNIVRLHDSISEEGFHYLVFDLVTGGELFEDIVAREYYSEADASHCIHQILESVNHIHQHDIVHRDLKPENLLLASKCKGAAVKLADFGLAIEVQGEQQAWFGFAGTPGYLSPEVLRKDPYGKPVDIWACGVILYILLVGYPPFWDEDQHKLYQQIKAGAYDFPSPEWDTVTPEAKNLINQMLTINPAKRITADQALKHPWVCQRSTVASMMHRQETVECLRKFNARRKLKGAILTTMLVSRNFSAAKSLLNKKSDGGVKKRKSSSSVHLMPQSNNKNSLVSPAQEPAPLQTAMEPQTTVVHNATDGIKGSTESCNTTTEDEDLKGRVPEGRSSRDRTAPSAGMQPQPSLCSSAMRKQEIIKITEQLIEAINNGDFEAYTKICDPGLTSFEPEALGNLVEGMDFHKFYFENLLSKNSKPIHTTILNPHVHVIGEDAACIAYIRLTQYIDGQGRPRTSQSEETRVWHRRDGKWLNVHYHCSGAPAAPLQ
active: [2] 0.518
inactive: [1] -0.007 | [3] -0.034 | [4] 0.039 | [5] -0.062 | [6] -0.125 | [7] -0.005 | [8] 0.219 | [9] 0.019 | [10] -0.125

CHCHD2 (UniProt Q9Y6H1)
inactive: [1] -0.102 | [2] 0.039 | [3] 0.016 | [4] -0.075 | [5] 0.031 | [6] -0.049 | [7] 0.058 | [8] -0.014 | [9] -0.029 | [10] 0.136

ATR (UniProt Q13535)
inactive: [1] -0.075 | [2] 0.002 | [3] 0.001 | [4] 0.013 | [5] 0.001 | [6] -0.219 | [7] -0.032 | [8] 0.047 | [9] 0.014 | [10] -0.085

CDK1 (UniProt P06493)
inactive: [1] -0.026 | [2] 0.018 | [3] -0.027 | [4] 0.067 | [5] -0.02 | [6] 0.003 | [7] 0.015 | [8] 0.012 | [9] 0.127 | [10] 0.015

CCNH (UniProt P51946)
inactive: [1] -0.013 | [2] 0.106 | [3] 0.03 | [4] -0.001 | [5] 0.015 | [6] 0.016 | [7] -0.043 | [8] -0.009 | [9] 0.026 | [10] 0.013

C19orf54 (UniProt Q5BKX5)
inactive: [1] 0.012 | [2] -0.006 | [3] -0.037 | [4] -0.016 | [5] 0.006 | [6] 0.006 | [7] -0.007 | [8] 0.098 | [9] 0.016 | [10] 0.003
